From PubChem
VDR inh: Inhibitors of the vitamin D receptor (VDR): qHTS; Potency, µM, usual class: inhibitors; 400,000 tested, 0.93% active; VDR-SRC2-3 peptide fluorescence polarization, 2 h; Vitamin D3 receptor (Homo sapiens), P11473
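VDR–SRC2-3 interaction, FP format. Cmpds 23 nl via pintool, brief spin, 2 h ambient incubation.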
12-LOX inh: Primary qHTS assay for inhibitors of human arachidonate 12S-lipoxygenase (ALOX12): Round 2; Polyunsaturated fatty acid lipoxygenase ALOX12 (Homo sapiens), P18054; purified 12hLO, xylenol orange hydroperoxide absorbance; Potency, µM (series often up to 108 µM), hits mostly inhibitors; 580,000 tested, 1.1% active; AID 1671190, 2021
Target sequence (P18054 whole entry, looked up): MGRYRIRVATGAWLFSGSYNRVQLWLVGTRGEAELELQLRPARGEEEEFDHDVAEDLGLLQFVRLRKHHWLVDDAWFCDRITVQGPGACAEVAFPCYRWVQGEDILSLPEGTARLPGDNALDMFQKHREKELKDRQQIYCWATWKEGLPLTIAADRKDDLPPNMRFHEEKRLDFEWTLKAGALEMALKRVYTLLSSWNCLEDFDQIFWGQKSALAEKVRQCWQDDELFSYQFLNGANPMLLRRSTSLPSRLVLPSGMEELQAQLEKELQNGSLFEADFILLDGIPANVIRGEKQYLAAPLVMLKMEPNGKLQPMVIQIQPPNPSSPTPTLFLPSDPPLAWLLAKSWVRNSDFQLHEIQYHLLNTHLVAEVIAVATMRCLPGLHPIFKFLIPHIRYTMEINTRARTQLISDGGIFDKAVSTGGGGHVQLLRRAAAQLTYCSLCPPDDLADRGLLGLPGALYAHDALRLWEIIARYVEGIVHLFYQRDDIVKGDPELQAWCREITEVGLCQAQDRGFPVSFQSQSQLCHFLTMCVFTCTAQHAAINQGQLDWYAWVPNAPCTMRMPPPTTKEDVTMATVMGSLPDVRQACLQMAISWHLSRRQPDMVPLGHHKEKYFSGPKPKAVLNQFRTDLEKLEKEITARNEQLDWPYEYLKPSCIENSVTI
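Hydroperoxide product was detected by ferrous iron/xylenol orange as the 573 to 405 nm absorbance ratio. Arachidonic acid at 40 uM (final) was turned over for 30 min at room temperature by 150 nM human 12hLO, pH 7.0 Hepes buffer, after 15 min compound preincubation.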
GCN5L2 inh: qHTS Assay for Inhibitors of GCN5L2; Histone acetyltransferase KAT2A (Homo sapiens), Q92830; GCN5L2 HAT assay, ThioGlo1 CoA-SH fluorescence; Potency, µM (series often up to 58.9 µM), actives largely listed as inhibitors; 390,000 tested, 0.21% active; AID 504327, 2011
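Preincubate 20nM GCN5L2 with compound 15 min, RT → add 50uM ThioGlo1 + 75uM H3(1-25) + 70uM acetyl-CoA → read fluorescence 0 and 20 min. Primary qHTS; fluorescent artifacts likely.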
PLK1 PBD inh: qHTS for Inhibitors of PLK1-PDB (polo-like kinase 1 - polo-box domain): Primary Screen. Serine/threonine-protein kinase PLK1 (Homo sapiens), P53350. Plk1 PBD binding of FITC phosphopeptide, fluorescence polarization. Potency, µM, hits mostly inhibitors. 360,000 tested, 2.8% active; also: series mostly up to about 57 µM; nearly all actives have a fitted effect of over 65% in size
Of the large screens only hits and unclear results are named; the others gave an inactive call; ! = a repeat was not active. Hits are enriched below; roughly 3% of the tested compounds scored in any of these assays. Calls follow the shape of the dose curve; as a rule, active = well fitted curve in the direction sought with a large enough effect; inconclusive = small, poorly fitted or top-dose-only effect, or another doubt; inactive = no such curve, though single readings can be large; an effect the other way counts as inactive or inconclusive.

COc1ccccc1NS(=O)(=O)c1cc(NC(=O)c2cc[n+]([O-])cc2)ccc1N1CCCC1	12-LOX inh inconclusive, PLK1 PBD inh 3µM
O=C(Nc1nc(-c2cccs2)cs1)C1=COCCO1	VDR inh inconclusive, 12-LOX inh inconclusive, PLK1 PBD inh 3.4µM
c1cn(-c2ncnc3ccc(-c4ccoc4)cc23)cn1	VDR inh 32µM (no result: PLK1 PBD inh)
O=C(Cc1ccccc1O)NCc1cccnc1Oc1ccc(F)cc1F	none (no result: VDR inh, GCN5L2 inh, PLK1 PBD inh)
Cc1ccc(NC(=O)CCc2cc(C(C)(C)C)c(O)c(C(C)(C)C)c2)cc1	none (no result: VDR inh, GCN5L2 inh, PLK1 PBD inh)
COc1ccc(-c2cnc3c(NC(C)=O)cc(-c4ccsc4)cn23)cc1OC	PLK1 PBD inh 24µM (no result: VDR inh, 12-LOX inh, GCN5L2 inh)
Cc1cc2cc(C=C(C#N)C#N)c(Cl)nc2cc1C	VDR inh 50µM, PLK1 PBD inh inconclusive
O=C(CCCOC(=O)c1c(Cl)ccc(Cl)c1Cl)c1ccc(F)cc1	none (no result: VDR inh, GCN5L2 inh, PLK1 PBD inh)
CCC(CNC(=O)c1nn(-c2ccccc2)c(=O)c2ccccc12)c1ccccc1 (stereo unspecified)	none (no result: VDR inh, GCN5L2 inh, PLK1 PBD inh)
Cc1cc(C)c(/C=C(\C#N)C(N)=S)c(C)c1	12-LOX inh inconclusive
Nc1cccn2c(-c3ccc(Cl)c(Cl)c3)cnc12	12-LOX inh inconclusive, PLK1 PBD inh 6µM
CN1CCN(C(=O)c2cc3c(c(-c4cccc(Br)c4)n2)[C@H](CCO)N(S(=O)C(C)(C)C)C3)CC1 (stereo partly specified)	none (no result: VDR inh, GCN5L2 inh)
COCC(C)n1c(C)cc(C(=O)Cn2cnc3scc(-c4ccc(C)cc4)c3c2=O)c1C (stereo unspecified)	none (no result: VDR inh, GCN5L2 inh, PLK1 PBD inh)
CCC(C)NC(=O)C1(NC(=O)Nc2ccccc2)CCCCC1 (stereo unspecified)	VDR inh inconclusive, PLK1 PBD inh 11µM
COc1ccc(C(C)NC(=O)c2[nH]c3c(c2C)C(=O)CCC3)cc1F (stereo unspecified)	none (no result: VDR inh, GCN5L2 inh, PLK1 PBD inh)
O=C1CC(c2ccccc2)N(Cc2ccncc2)CCCN(S(=O)(=O)c2cccc(F)c2)CCN1 (stereo unspecified)	none (no result: VDR inh, GCN5L2 inh, PLK1 PBD inh)
CCOc1ccc2[nH]c(=O)c(CN(Cc3cccs3)C(CC)c3nnnn3C(C)(C)CC)cc2c1 (stereo unspecified)	PLK1 PBD inh 8.4µM
Cc1ccc(OCC(=O)Nc2ccc(S(=O)(=O)NC(C)(C)C)cc2)c(Br)c1	none (no result: VDR inh, GCN5L2 inh, PLK1 PBD inh)
CC(=O)Nc1nc(-c2cccc3ccccc23)cs1	VDR inh 25µM, PLK1 PBD inh 3.8µM
COc1ccc(-c2cnc3c(NC(C)=O)cc(-c4ccccc4OC)cn23)cc1OC	12-LOX inh inconclusive (no result: VDR inh, GCN5L2 inh)
CCn1cc(CN2CCN(C(=O)c3ccsc3)CC2)ccc1=O	none (no result: VDR inh, GCN5L2 inh, PLK1 PBD inh)
COc1ccc(-c2ccc(/C=N/N3C(=O)C4C5C=CC(C6CC56)C4C3=O)o2)c([N+](=O)[O-])c1 (stereo unspecified)	VDR inh inconclusive
COc1cc(C2Nc3cccc4cccc(c34)N2)ccc1OC(C)=O	PLK1 PBD inh 27µM (no result: 12-LOX inh)
S=C(Nc1ccccc1)Nn1cnnc1	12-LOX inh inconclusive, PLK1 PBD inh 19µM
CC(C)(C)c1cc(/C=C(\C#N)C(N)=S)cc(C(C)(C)C)c1O	VDR inh 35µM, 12-LOX inh inconclusive (no result: PLK1 PBD inh)
O=c1[nH]c(/C=C\c2cccs2)nc(O)c1[N+](=O)[O-]	12-LOX inh 22µM, PLK1 PBD inh inconclusive
COc1ccc(N2C(=NC(=O)C3CCCCC3)SC3CS(=O)(=O)CC32)c(OC)c1 (stereo unspecified)	VDR inh inconclusive, PLK1 PBD inh 12µM
Cc1cccc(/C=C(/C(=O)N(C)Cc2ccccc2)c2cccs2)c1	none (no result: VDR inh, GCN5L2 inh, PLK1 PBD inh)
Cc1ccc(S(=O)(=O)c2cc3c(=O)n4ccccc4nc3n(Cc3ccco3)c2=N)cc1C	GCN5L2 inh 16µM
NCCc1c(C(=O)O)[nH]c2ccc([N+](=O)[O-])cc12	VDR inh inconclusive, 12-LOX inh inconclusive, PLK1 PBD inh 21µM
CC(C(=O)N(C)C1CCS(=O)(=O)C1)N1C(=O)/C(=C/c2ccc(F)cc2)SC1=S (stereo unspecified)	VDR inh 79µM, 12-LOX inh inconclusive, PLK1 PBD inh inconclusive
CCOC(=O)C1=C(C)N(C)C(=O)NC1c1cccc(Cl)c1Cl (stereo unspecified)	none (no result: VDR inh, GCN5L2 inh, PLK1 PBD inh)
Cc1ccc(S(=O)(=O)N2CCN(CCNC(=O)c3ccc(C(F)(F)F)cc3)CC2)cc1	12-LOX inh 16µM (no result: VDR inh, GCN5L2 inh, PLK1 PBD inh)
CCC1(C)Nc2ccccc2C(=O)N1O (stereo unspecified)	12-LOX inh 0.63µM
COc1ccc(N2CC(C(=O)Nc3nnc(SCC(=O)NCC4CCCO4)s3)CC2=O)cc1 (stereo unspecified)	VDR inh inconclusive, 12-LOX inh inconclusive, PLK1 PBD inh 30µM (no result: GCN5L2 inh)
Cc1nn(-c2ccccc2)c(Cl)c1C1C(C#N)=C(N)Oc2n[nH]c(C)c21 (stereo unspecified)	PLK1 PBD inh 24µM
Cc1cccc(N2CC(C(=O)Nc3nnc(SCCC4OCCO4)s3)CC2=O)c1 (stereo unspecified)	12-LOX inh 8.9µM, PLK1 PBD inh inconclusive
O=C1/C(=C/c2ccc(O)cc2)COc2ccccc21	VDR inh inconclusive
C=C(C)COc1cc(C)cc2oc(=O)c(CC(=O)Nc3nc(CC(=O)O)cs3)c(C)c12	none (no result: VDR inh, GCN5L2 inh, PLK1 PBD inh)
Cc1cc(/C=C2\NC(=O)NC2=O)c(C)n1-c1ccc(N2CCOCC2)cc1	none
Oc1c(C(c2ccc(Cl)cc2)N2CCCC2)cc(Cl)c2cccnc12 (stereo unspecified)	12-LOX inh inconclusive, PLK1 PBD inh inconclusive
CCN(CC)S(=O)(=O)c1ccc(-c2csc(C)n2)cc1	VDR inh 22µM, PLK1 PBD inh 9.5µM
CCc1ccc([C@@H]2CC=C(C(=O)O)[C@H](c3ccccc3)N2S(=O)(=O)c2ccc(C)cc2)cc1	PLK1 PBD inh inconclusive
COc1cc(/C=C(/C#N)C(=O)Nc2ccccc2)c(Br)cc1OCc1ccc(C(=O)O)cc1	VDR inh 50µM, GCN5L2 inh inconclusive, PLK1 PBD inh 24µM
CC1=NOC(=O)/C1=C/c1ccc(N(C)C)cc1	PLK1 PBD inh inconclusive
CCC1(C)Cc2c(sc3nn[nH]c(=O)c23)CO1 (stereo unspecified)	PLK1 PBD inh 21µM (no result: 12-LOX inh)
Cc1ccc(NC(C)(C)c2nnnn2-c2ccc(C)cc2)cc1	none (no result: VDR inh, GCN5L2 inh, PLK1 PBD inh)
O=[N+]([O-])c1ccc(C(=S)N2CCN(c3ccc(F)cc3)CC2)cc1	VDR inh 79µM, 12-LOX inh 50µM, PLK1 PBD inh 15µM
Cc1cc(S(=O)(=O)N[C@H]2[C@H]3CCO[C@H]3[C@@H]2N2CCCCC2)n(C)n1	none (no result: VDR inh, GCN5L2 inh, PLK1 PBD inh)
CCOc1cc(/C=C2/C(=O)ON=C2C)ccc1O	VDR inh inconclusive, 12-LOX inh inconclusive
Clc1ccc(-c2noc(CCc3nc4ccccc4[nH]3)n2)cc1	none (no result: VDR inh, GCN5L2 inh, PLK1 PBD inh)
CC(=O)Nc1ccc2nc(SCC(=O)NCCOc3ccccc3)sc2c1	VDR inh inconclusive, PLK1 PBD inh 3.4µM
CCC1CN(C(=O)N2CCC(C(=O)Nc3ccccc3OC)CC2)c2ccccc2O1 (stereo unspecified)	VDR inh inconclusive, PLK1 PBD inh 27µM
CCOC(=O)c1ccc(N2C(=O)C=CC2=O)cc1	VDR inh 50µM, GCN5L2 inh inconclusive, PLK1 PBD inh 3.8µM (no result: 12-LOX inh)
c1cc2c(cc1Nc1nc(CN3CCOCC3)nc3sc4c(c13)CCCC4)CCC2	none (no result: VDR inh, GCN5L2 inh, PLK1 PBD inh)
COC(=O)CCNC(=O)c1cc(-c2cccs2)nc2ccccc12	none (no result: VDR inh, GCN5L2 inh, PLK1 PBD inh)
